In PubChem BioAssay:
Active and inactive are the calls of the source.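 Rule for the calls, unless noted: active = visually confirmed hit in the image check and inhibition above 20%; inconclusive = visually confirmed hit but inhibition not above 20%; inactive = no visual hit in the image check.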

Assays:
[1] = inhibitors of TNFa-induced NFkB p65 translocation, primary screen, imaging, HUVEC, MLSMR starter and 10KST1 sets (AID 438;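 active = inhibition above 20% together with a positive visual image hit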;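 note: compound added about 3h40 before a 20 min TNFalpha stimulation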;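 for inhibition: signal is the nuclear over cytoplasmic p65 intensity ratio per well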); conditions: HUVEC TNFa-induced p65 nuclear translocation; cell count: measured here: nuclei count (cytotoxicity indicator), at 2.08 µM; inhibition: at 2 µM, stronger effect = higher value, 0% TNFa-plus-vehicle, 100% no-TNFa wells
[2] = reduction of polyQ htt aggregates in cells – imaging, exon1htt(103Q)mCFP cells, high-content imaging, primary screen (AID 483;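 active = visual image review flags a hit and inhibition of aggregation exceeds 20%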;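 note: compound exposure lasted 3 days before fixation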;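 for nuclei count: percent of the per-plate median nuclei count of sample wells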); conditions: exon1htt(103Q)mCFP cell line, aggregate imaging, at 2 µM; inhibition of aggregation: stronger effect = higher value; nuclei count: measured here: cell count, toxicity
[3] = endothelial E-selectin expression blockers – imaging, HUVEC, immunofluorescence, MLSMR starter and 10KST1 sets, primary screen (AID 487); conditions: HUVEC TNFalpha-induced E-selectin immunofluorescence imaging, at 2 µM; inhibition: stronger effect = higher value; nuclei count: measured here: cell number, toxicity;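 for inhibition: signal is fraction of cell area covered by stained E-selectin grains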;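 for nuclei count: 100% = median nuclei count of all wells on the same plate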
[4] = target: Voltage-gated potassium channel subunit beta-2 (Rattus norvegicus) (UniProt P62483); test: inhibitors of rat Kvbeta2 reductase activity – biochemical, NADPH fluorescence, primary screen (AID 622;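 active = fluorescence slope higher than the sample average by over 3 SD, cut at about -0.22 in these data, passing the limit was not always enough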;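 note: slope of raw intensity against log time taken from 70 to 1610 s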); conditions: recombinant KvBeta, 4-cyanobenzaldehyde reduction, at 10 µM, stronger effect = higher value
Voltage-gated potassium channel subunit beta-2 (Rattus norvegicus), sequence (P62483 whole entry, looked up): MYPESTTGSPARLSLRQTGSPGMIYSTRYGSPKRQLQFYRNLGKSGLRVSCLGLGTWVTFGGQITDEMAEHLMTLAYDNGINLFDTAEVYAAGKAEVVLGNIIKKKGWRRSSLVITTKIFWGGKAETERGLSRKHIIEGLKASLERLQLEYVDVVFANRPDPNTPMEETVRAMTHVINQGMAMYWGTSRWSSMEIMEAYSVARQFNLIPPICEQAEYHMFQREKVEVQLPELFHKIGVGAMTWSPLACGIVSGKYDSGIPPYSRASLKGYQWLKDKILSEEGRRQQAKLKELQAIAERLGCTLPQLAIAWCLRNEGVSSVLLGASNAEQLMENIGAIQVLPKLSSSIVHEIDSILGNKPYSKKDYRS

[5] = target: Voltage-gated potassium channel subunit beta-2 (Rattus norvegicus) (UniProt P62483); test: enhancers of rat Kvbeta2 NADPH turnover – biochemical, NADPH fluorescence, primary screen (AID 623;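 active = NADPH fluorescence slope more negative than the mean of all samples by about 3 SD, 99.7% confidence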;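 note: fluorescence intensity change per second fitted from 20 to 320 s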); conditions: Recombinant KvBeta, NADPH fluorescence decrease slope, 10 min; at 10 µM; stronger effect = lower value
[6] = target: Alpha-2C adrenergic receptor (Homo sapiens) (UniProt P18825); test: compounds altering alpha2C-coupled GIRK flux – cell-based, HEK293 alpha2C/GIRK1/2, thallium flux, primary screen (AID 624;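 active = fluorescence slope after compound addition differing from the mean of all screened samples at 99.7% confidence, in either direction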;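 note: slope of fluorescence ratio to pre-addition baseline per second over 15 to 24 s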); conditions: thallium flux BTC fluorescence, at 10 µM, actives lie on both sides
Alpha-2C adrenergic receptor (Homo sapiens), sequence (P18825 whole entry, looked up): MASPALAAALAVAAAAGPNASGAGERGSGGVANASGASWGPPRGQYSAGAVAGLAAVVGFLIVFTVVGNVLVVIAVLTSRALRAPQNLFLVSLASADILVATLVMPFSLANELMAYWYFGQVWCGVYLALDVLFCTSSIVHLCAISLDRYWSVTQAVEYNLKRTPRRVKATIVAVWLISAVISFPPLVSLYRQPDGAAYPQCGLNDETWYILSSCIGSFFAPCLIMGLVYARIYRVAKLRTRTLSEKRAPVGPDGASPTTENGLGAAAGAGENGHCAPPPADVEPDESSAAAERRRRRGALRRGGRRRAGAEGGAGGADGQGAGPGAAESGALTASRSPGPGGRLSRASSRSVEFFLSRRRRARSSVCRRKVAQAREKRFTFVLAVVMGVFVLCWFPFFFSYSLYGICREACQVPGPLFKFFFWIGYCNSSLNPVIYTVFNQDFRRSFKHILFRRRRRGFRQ

[7] = blockers of RIG-like receptor reporter activation – cell-based, Sendai virus stimulus, luciferase, 10K MLSCN set, TLR/RLR signaling modifier project, primary screen (AID 602276;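 active = inhibition at or above 50% at 10 µM; inactive = inhibition below 50%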;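 note: firefly luciferase from ISG56 promoter only with Renilla not read in this screen; 0% = Sendai virus plus DMSO and 100% = medium plus DMSO without virus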); conditions: HEK293 RL24 IRF3 luciferase reporter, at 10 µM, stronger effect = higher value
[8] = TLR3 IRF3 reporter activation blockers – cell-based, poly I:C stimulus, luciferase, 10K MLSCN set, primary screen (AID 602277;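 active = inhibition of the reporter signal at or above 50%; inactive = inhibition below 50%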); conditions: HEK293-TLR3 RL24 IRF3 luciferase reporter, at 10 µM, stronger effect = higher value

Row | Structure (SMILES) | cell count [1] | inhibition [1] | inhibition of aggregation [2] | nuclei count [2] [%] | inhibition [3] | nuclei count [3] [%] | fluorescence slope [4] | NADPH fluorescence slope [5] | slope [6] | inhibition [7] | inhibition [8]
1 | COc1ccc(C(=O)NC(=O)CSc2nnc(-c3ccco3)n2-c2ccccc2)cc1 | 447 | 14.6% (inactive) | -9.6% (inactive) | 104 | -9.4% (inactive) | 107 | -0.324 (inactive) | -7e-05 (inactive) | 0.0052 (inactive) | 5.3% (inactive) | 10.1% (inactive)
2 | CCOC(=O)C(NC(=O)CC)(Nc1ccc(S(=O)(=O)Nc2onc(C)c2C)cc1)C(F)(F)F (stereo not drawn) | 320 | 3.4% (inactive) | 0.6% (inactive) | 95 | -27.3% (inactive) | 104 | -0.61 (inactive) | -1.1e-05 (inactive) | 0.00634 (inactive) | 11.3% (inactive) | 14.1% (inactive)
3 | Cc1cc(NS(=O)(=O)c2ccc(NC(=O)COc3ccc(Cl)cc3)cc2)no1 | 361 | 0.4% (inactive) | -9.7% (inactive) | 118 | -54.3% (inactive) | 122 | -0.292 (inactive) | -6.7e-05 (inactive) | 0.00576 (inactive) | 13% (inactive) | 19.8% (inactive)
4 | CN(C)c1ccc(C(=O)OCC(=O)NC2CCCCC2)cc1 | 548 | -0.3% (inactive) | 4.3% (inactive) | 90.3 | -46.5% (inactive) | 110 | -0.475 (inactive) | -3.6e-05 (inactive) | 0.00547 (inactive) | 16.6% (inactive) | 10.9% (inactive)
5 | Cn1cc(Cl)c(C(=O)N(Cc2ccccc2)c2ccccn2)n1 | 623 | 8.3% (inactive) | -6.5% (inactive) | 102 | -5.2% (inactive) | 117 | -0.584 (inactive) | -3.1e-06 (inactive) | 0.00695 (inactive) | -18.3% (inactive) | 0.52% (inactive)
6 | Nc1nc(CSc2nc3ccccc3[nH]2)nc(N2CCOCC2)n1 | 675 | -17.6% (inactive) | -0.7% (inactive) | 87.9 | -51% (inactive) | 111 | -0.449 (inactive) | -3.7e-05 (inactive) | 0.00382 (inactive) | 3.37% (inactive) | 18.9% (inactive)
7 | CCOC(=O)c1cccc(NC(=O)C2CCN(S(=O)(=O)c3cccs3)CC2)c1 | 369 | -5.7% (inactive) | 3.6% (inactive) | 90.7 | -45.4% (inactive) | 128 | -0.634 (inactive) | -3.5e-05 (inactive) | 0.00624 (inactive) | 3.96% (inactive) | 5.8% (inactive)
8 | CN(C)c1cccc(C(=O)OCC(=O)NCc2ccco2)c1 | 806 | -12.9% (inactive) | 5.8% (inactive) | 85.3 | 9.6% (inactive) | 97.5 | -0.603 (inactive) | 3e-05 (inactive) | 0.0074 (inactive) | 10.8% (inactive) | 5.69% (inactive)
9 | CN(CC(=O)Nc1sccc1C#N)C1CCCCC1 | 723 | -7.3% (inactive) | -178% (inactive) | 7.1 | -27.2% (inactive) | 125 | -0.42 (inactive) | -1.4e-05 (inactive) | 0.00552 (inactive) | -14.2% (inactive) | 99.3% (active)
10 | CCOC(=O)c1c(NC(=O)c2cccs2)sc2c1CCN(C(=O)OCC)C2 | 416 | -2% (inactive) | -6.8% (inactive) | 99.7 | 14.8% (inactive) | 115 | -0.192 (active) | -6.6e-05 (inactive) | 0.0082 (inactive) | 10.1% (inactive) | -1.84% (inactive)
11 | O=C(Oc1ccc2c(c1)CCC2)N1CCOCC1 | 360 | 5.5% (inactive) | 6.4% (inactive) | 88.2 | 21.8% (inactive) | 81.4 | -0.393 (inactive) | 8.5e-06 (inactive) | 0.00612 (inactive) | -63.8% (inactive) | -185% (inactive)
12 | COc1ccc(C2CC(c3ccc(C)cc3)Nc3ncnn32)cc1 (stereo not drawn) | 615 | -0.2% (inactive) | -9.1% (inactive) | 107 | 30.7% (inactive) | 98.3 | -0.524 (inactive) | -2.3e-05 (inactive) | 0.00685 (inactive) | 7.28% (inactive) | 16.4% (inactive)
13 | COc1ccc(N2C(=O)C3C4C=CC(C4)C3C2=O)nn1 (stereo not drawn) | 719 | -5.5% (inactive) | -9.5% (inactive) | 100 | -182% (inactive) | 142 | -0.44 (inactive) | -0.000108 (inactive) | 0.00628 (inactive) | 11.4% (inactive) | 23.1% (inactive)
14 | Cc1nc2nc(-c3cccnc3)nn2c(C)c1Cl | 689 | -13.8% (inactive) | -5.4% (inactive) | 81.3 | -32.8% (inactive) | 107 | -0.333 (inactive) | -3.7e-05 (inactive) | 0.00559 (inactive) | -17.9% (inactive) | -15.3% (inactive)
15 | CCn1cc(C2=NOC(C(=O)Nc3c(C)nn(Cc4ccc(F)cc4)c3C)C2)c(C)n1 (stereo not drawn) | 766 | -12.2% (inactive) | -18.1% (inactive) | 105 | -34.2% (inactive) | 94.7 | -0.581 (inactive) | -2.9e-05 (inactive) | 0.00617 (inactive) | 12.3% (inactive) | 11.4% (inactive)
16 | Cc1cccc(NC(=O)c2oc3c(c2C)C(=O)CC(C)(C)C3)n1 | 256 | -4% (inactive) | -4.5% (inactive) | 90.8 | -63.6% (inactive) | 93.5 | -0.403 (inactive) | -7.1e-05 (inactive) | 0.00548 (inactive) | -18% (inactive) | -30.8% (inactive)
17 | CCOC(=O)Cn1c(S(=O)(=O)Cc2ccccc2)nc2ccccc21 | 811 | 5.5% (inactive) | -22.5% (inactive) | 110 | -135% (inactive) | 127 | -0.579 (inactive) | -1.4e-05 (inactive) | 0.00594 (inactive) | 9.42% (inactive) | 30.4% (inactive)
18 | CCOc1ccc(NC(=O)CCN2CCN(c3ccccc3)CC2)cc1 | 696 | -6.4% (inactive) | 8.3% (inactive) | 101 | -44.6% (inactive) | 105 | -0.261 (inactive) | -1.2e-05 (inactive) | 0.00485 (inactive) | 20.2% (inactive) | 16.6% (inactive)
19 | O=C(Nc1ccccc1)c1cccc(N2CCCC2=O)c1 | 363 | -6.9% (inactive) | -3.4% (inactive) | 101 | -74.1% (inactive) | 88 | -0.457 (inactive) | 3.8e-05 (inactive) | 0.00552 (inactive) | -43.5% (inactive) | -128% (inactive)
20 | Cc1cc(=O)oc(C)c1C(=O)O | 560 | -13.1% (inactive) | 20.6% (inactive) | 88.5 | -3.9% (inactive) | 114 | -0.451 (inactive) | -0.000139 (inactive) | 0.00558 (inactive) | 9.47% (inactive) | 25.5% (inactive)
21 | CCN1CCN(Cc2ccc(NC(=O)Nc3ccccc3)cc2)CC1 | 552 | -7.5% (inactive) | -20.2% (inactive) | 56.6 | -49.1% (inactive) | 102 | -0.605 (inactive) | -1.7e-05 (inactive) | 0.00679 (inactive) | 10.6% (inactive) | -14.4% (inactive)
22 | CC(=O)N1CCc2c(sc(NC(=O)c3ccc(S(=O)(=O)N(C)C)cc3)c2C#N)C1 | 660 | -0.8% (inactive) | 18.5% (inactive) | 87.4 | 7.9% (inactive) | 93 | -0.52 (inactive) | -3.5e-05 (inactive) | 0.0064 (inactive) | -4.77% (inactive) | 22.6% (inactive)
23 | CCc1cc2c(=O)c(-c3nc4ccccc4[nH]3)coc2c(CN2CCC(C)CC2)c1O | 708 | -7.9% (inactive) | 11.5% (inactive) | 102 | 15.3% (inactive) | 107 | -0.552 (inactive) | -3.1e-05 (inactive) | 0.00554 (inactive) | 7.38% (inactive) | 5.36% (inactive)
24 | O=C1CC(Sc2nnc(-c3ccccc3)o2)C(=O)N1c1ccccc1 (stereo not drawn) | 677 | -1.1% (inactive) | 3.6% (inactive) | 105 | -12.2% (inactive) | 91.1 | -0.404 (inactive) | -6.5e-05 (inactive) | 0.00487 (inactive) | 4.52% (inactive) | 3.11% (inactive)
25 | Cc1noc(/C=C/N(C)C)c1S(=O)(=O)N1CCCC(C(=O)N2CCCCC2)C1 (stereo not drawn) | 709 | 9.1% (inactive) | -0.1% (inactive) | 80.5 | -79.5% (inactive) | 117 | -0.516 (inactive) | -3.8e-05 (inactive) | 0.00526 (inactive) | 7.18% (inactive) | 28.7% (inactive)
26 | Cc1cc(C(=O)Nc2ccc(S(=O)(=O)Nc3onc(C)c3C)cc2)cs1 | 608 | -3% (inactive) | 15.4% (inactive) | 94.1 | -17.7% (inactive) | 105 | -0.361 (inactive) | -5e-05 (inactive) | 0.00493 (inactive) | 5.43% (inactive) | 8.03% (inactive)
27 | COc1ccccc1S(=O)(=O)Cc1ccc(C(=O)N2CCN(c3ccccn3)CC2)o1 | 624 | -4% (inactive) | 0.9% (inactive) | 106 | -53.1% (inactive) | 104 | -0.517 (inactive) | -3.4e-05 (inactive) | 0.00659 (inactive) | 20.6% (inactive) | 15.8% (inactive)
28 | O=C(Nc1cccc2ncccc12)c1ccc2c(c1)OCCO2 | 586 | 2.2% (inactive) | 11.1% (inactive) | 101 | -8.1% (inactive) | 81.2 | -0.46 (inactive) | -4.6e-05 (inactive) | 0.00308 (inactive) | -12.7% (inactive) | -8.56% (inactive)
